Screening data: PubChem BioAssay, several laboratories
SMARCA2 activ: SMARCA2 (BRM) function activators, primary screen, cell-based, luminescence, high throughput; 370,000 compounds, 1% hits; activation, % at 9.1 µM; AID 652017, 2013; MG213 cells, MMTV-luciferase reporter, dexamethasone, overnight; in the data active = activation above about 7.8%
GRIN3A LBD mod: binders of NR3A ligand-binding domain, primary screen, biophysical, differential scanning fluorimetry, uHTS | 340,000 compounds, 2.5% hits | Glutamate receptor ionotropic, NMDA 3A (GRIN3A) ligand-binding domain | Tm shift relative to glycine control, % at 25 µM | AID 1259313, 2017 | NR3A LBD differential scanning fluorimetry, Tm shift; 0% = protein alone, 100% = glycine-bound protein;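 active = melting temperature shift of at least 10% of the positive control shift, at one fixed dose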
NadD block: inhibitors of S. aureus NadD, primary screen, biochemical, colorimetric, uHTS. AID 602399, 2012. 360,000 compounds, 0.78% hits. purified NadD enzyme, colorimetric absorbance read-out. inhibition, % at 20 µM; in the data active = inhibition above about 26%
SKN-1 block: suppressors of acrylamide-induced Pgst-4::GFP reporter in worms, primary screen, SKN-1 inhibitor project, whole organism, uHTS, GFP/RFP fluorescence ratio, strain VP596; C. elegans VP596 Pgst-4::GFP/RFP ratio, 24 h; inhibition, % at 21.8 µM; 360,000 compounds, 0.49% hits;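 active = interference check ratio from 0.5 to 1.5 plus GFP to RFP signal ratio inhibition reaching or exceeding a fixed threshold, cut at about 30% in these data, passing the limit was not always enough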
esBAF inh: Bmi1 luciferase reporter increase in mESCs, primary screen, esBAF inhibitor project, mouse ES cells, Bmi1 luciferase knock-in, single point; AID 602393, 2012; 350,000 compounds, 2% hits; 24 h; 100% = twice the neutral-well signal; reporter increase, % at 12.5 µM; in the data active = activation above about 40%;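 also: a rise in the Bmi1 reporter signal indicates esBAF inhibition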
Vif inh: HIV Vif self-association inhibitors, primary screen, imaging, HEK293T, single point; HEK293T cells, Vif self-association by quenched fluorescence, 24 h; inhibition, % at 7.49 µM; 340,000 compounds, 0.35% hits; AID 602346, 2012; in the data active = inhibition above about 50%, passing the limit was not always enough
Numbers stand for hits; – = inactive; · = not tested or not shown. Most compounds without a hit are left out; they make up all but 5.2% or so of the library.

SMILES	SMARCA2 activ	GRIN3A LBD mod	NadD block	SKN-1 block	esBAF inh	Vif inh
COc1ccc(C)cc1N(C(=O)c1ccc(F)cc1)c1nc2ccccc2s1	–	11	–	–	·	–
Cc1ccc(S(=O)(=O)N(C)C[C@H]2Oc3ccc(NS(=O)(=O)c4ccccc4)cc3C(=O)N([C@@H](C)CO)C[C@H]2C)cc1	·	·	·	·	–	·
CC1(c2nnc(-c3cccc(Cl)c3)o2)CC(c2ccccc2F)=NO1 (stereo not given)	–	13	–	–	–	–
CCOC(=O)c1ccc2c(c1)n(CC)c(/C=C/N(C)c1ccccc1)[n+]2CC	–	–	–	–	·	–
COc1cc(C2=NOC(C(=O)N3CCOCC3)C2)cc(OC)c1OC (stereo not given)	–	13	–	–	–	–
O=[N+]([O-])c1cc(/C=N/NC(=S)Nc2ccccc2Cl)ccc1Cl	–	18	–	–	46	–
CC(=O)Nc1nc(C)c(-c2csc(Nc3ccccn3)n2)s1	–	22	–	–	·	–
COc1ccc(-c2csc(NC(=O)c3c(C)noc3C)n2)cc1	–	–	–	–	48	–
CC(C)(C)c1cc(NCc2ccccn2)n2ncc(-c3ccc(Cl)cc3)c2n1	–	13	–	–	·	–
COC(=O)[C@@H]1[C@@H](CO)[C@@H]2Cn3c(ccc(C4=CCCC4)c3=O)[C@@H]2N1Cc1ccccn1	·	·	·	·	–	·
CCOC(=O)c1sc2ccccc2c1NC(=O)c1coc2ccccc2c1=O	–	–	–	–	–	–
Brc1ccc2nc(-c3c[nH]c4ccccc34)cn2c1	–	–	–	–	–	–
CC1=CC2=NC(=O)/C(=C\c3ccc(-c4cccc(Cl)c4)o3)C(=N)N2O1	–	22.2	–	–	·	–
O=C(NCC1CC1)[C@H]1[C@H](CO)[C@H]2Cn3c(cccc3=O)[C@@H]1N2CCc1ccccc1	·	·	·	·	–	·
O=C(O)c1ccccc1-c1ccccc1C(=O)NNc1ccccc1	–	14.4	–	–	·	–
O=[N+]([O-])c1ccc(NN=Cc2ccccc2)nc1	–	–	–	–	·	–
CCC1CCCCN1C(=O)CSc1nc2c(cnn2-c2ccc(C)cc2)c(=O)[nH]1 (stereo not given)	–	16	–	–	–	–
CN(C)c1ccc2c(c1)[C@@H]1C[C@@H](CC(=O)NCc3ccccc3F)O[C@H](CO)[C@@H]1O2	·	·	·	·	–	·
O=C(CCC1CCCC1)NCCS(=O)(=O)N1CCN(c2ccc(F)cc2)CC1	–	–	–	–	·	–
CCN(CC)S(=O)(=O)c1cccc(-c2n[nH]c(=S)n2/N=C/c2ccc(OC)cc2)c1	–	–	–	–	–	–
CCCCOc1ccc2c(c1)C(=O)c1cc(O)ccc1-2	–	34	–	–	·	–
COc1cc(-c2nc(-c3ccc4c(c3)-c3ccccc3S4(=O)=O)c(-c3ccccc3)[nH]2)cc(OC)c1O	–	–	35.2	–	–	–
C[C@@H]1CN([C@H](C)CO)C(=O)c2cc(N(C)C)ccc2O[C@@H](C)CCCCO[C@@H]1CN(C)C(=O)Nc1ccc(C(F)(F)F)cc1	·	·	·	·	–	·
COc1ccc(NC(=O)N[C@@H]2CC[C@H](CCNC(=O)Nc3cc(F)ccc3F)O[C@@H]2CO)cc1	·	·	·	·	–	·
C/C(=N\Nc1ccccn1)c1ccc2c(c1)OCO2	–	–	–	–	61	–
C[C@H]1CN([C@@H](C)CO)C(=O)c2cccc(NS(=O)(=O)c3ccc(F)cc3)c2O[C@H]1CN(C)C(=O)Nc1ccc(C(F)(F)F)cc1	·	·	·	·	–	·
Cc1ccc(OCCCSc2ncccn2)cc1C	–	–	–	–	69.9	–
CN(C)C(=O)C[C@H]1C=C[C@@H](NS(=O)(=O)c2ccccc2)[C@H](CO)O1	·	·	·	·	–	·
